# Screening results deposited in PubChem by Broad Institute.
# AI-2 QS modul: modulates the Vibrio harveyi AI-2 quorum sensing system; Vibrio harveyi JMH597 AI-2 luminescence/OD600 ratio, 9 h; stronger effect = lower value; strain lacks LuxN and CqsS sensors; 0 = neutral-control median; activity change, % at 7.5 µM; hit rate 0.4% among 300,000; in the data active = activity change below about -75%, passing the limit was not always enough; inconclusive = no clear call, values can overlap the other calls;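 note: luminescence divided by OD600 gain over 9 h not by final OD600 alone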
# HIF act: HIF pathway transcriptional activation | activation, % at 7.5 µM (by protocol) | U2OS HRE-luciferase reporter, luminescence; normalized: DMSO 0%, desferrioxamine 100% | hit rate 0.32% among 300,000;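 active = mean activation of at least 10% of the iron chelator positive control signal, with at least half of replicates also reaching 10%; inconclusive = mean and replicate majority disagree about reaching 10%; inactive = mean and most replicates under 10%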
# ALR inh: human ALR oxidase inhibition via reduced H2O2; P55789; hit rate 3.8% among 290,000; inhibition, % (concentration not given with the values); purified ALR, DTT oxidation, H2O2 HRP-luminol luminescence; AID 485317;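 active = mean replicate inhibition above about 79%, with every replicate also reaching it, limit read from the data; inconclusive = only one of the two criteria met; inactive = mean below limit and not every replicate reaching it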
# Target sequence (P55789 whole entry, looked up): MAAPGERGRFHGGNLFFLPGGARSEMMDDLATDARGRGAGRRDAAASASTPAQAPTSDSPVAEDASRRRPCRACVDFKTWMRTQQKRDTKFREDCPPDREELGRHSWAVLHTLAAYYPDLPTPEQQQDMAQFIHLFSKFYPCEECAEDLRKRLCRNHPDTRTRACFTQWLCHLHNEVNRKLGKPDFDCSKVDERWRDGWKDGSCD
# SUMO Mot1 rescue: blocks SUMOylation pathway, rescuing yeast Mot1-301 growth. growth rescue, % at 18.8 µM. hit rate 1% among 320,000. S. cerevisiae Mot1-301 growth rescue, ATP luminescence, 38.5C; percent above DMSO median, 100 means doubled;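 active = every valid replicate shows activation above 250% relative to neutral control wells; inactive = the rest, any valid replicate at or below 250%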;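 note: OY570 slx delta 5 strain wells were the positive control but not used for scaling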
# JMH597 growth rt: retest: blocks Vibrio harveyi JMH597 growth; hit rate 1% among 750; shares compounds with AI-2 QS modul; growth inhibition, % at 7.5 µM; OD600 absorbance, 9 h; lacks LuxN and CqsS sensors;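 active = every replicate shows growth inhibition above 50%; inconclusive = at least half, but not all, replicates pass that cutoff; inactive = fewer than half of replicates pass it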
# BB721 const-QS lum: retest counter-screen: luminescence loss in constitutive-on quorum sensing strain BB721; shares compounds with AI-2 QS modul; Vibrio harveyi BB721 luminescence, 9 h; inhibition, % at 7.5 µM; hit rate 95% among 750; AID 2727;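 active = inhibition above about 80% in every replicate, not just on average, limit read from the data; inconclusive = at least half of replicates past the limit, but not all; inactive = fewer than half of replicates past the limit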
# BB721 growth rt: retest: blocks Vibrio harveyi BB721 growth; shares compounds with AI-2 QS modul; OD600 absorbance, 9 h; growth inhibition, % at 7.5 µM; hit rate 3% among 750;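 active = every replicate shows growth inhibition above 50%; inconclusive = at least half but not all replicates above 50% inhibition; inactive = under half of replicates above 50% inhibition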
# AI-2 QS JMH597: Vibrio harveyi AI-2 signaling luminescence modulation – JMH597 strain, confirmation. shares compounds with AI-2 QS modul. Vibrio harveyi JMH597 AI-2 quorum sensing luminescence, 9 h; luxN and CqsS knockout, AI-2 only. inhibition, % at 7.5 µM. hit rate 97% among 750;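 active = every replicate shows more than 75% inhibition of signal versus neutral control wells; inconclusive = half to three quarters of replicates exceed 75% inhibition; inactive = fewer than half of replicates exceed 75% inhibition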
# Numbers without * were called inactive; ? = inconclusive; . = no result shown. In the library only some 4.8% were active in any assay of this set; here they are far more common.
SMILES,AI-2 QS modul,HIF act,ALR inh,SUMO Mot1 rescue,JMH597 growth rt,BB721 const-QS lum,BB721 growth rt,AI-2 QS JMH597
CCn1ncc(S(=O)(=O)NCc2ccccc2Cl)c1C,7,0,-2,-17,.,.,.,.
CN(C)S(=O)(=O)c1cccc(NC(=O)Cn2cnc3ccccc3c2=O)c1,-88*,0,-9,-7,15,96*,13,97*
COc1ccc(C(=O)NC(=S)Nc2ccc(CN3CCOCC3)cc2)cc1Cl,26,0,3,42,.,.,.,.
CC1(C)C(Cl)C(=O)C(C(=O)c2ccccc2)C(=O)C1Cl (configuration not stated),3,-23,-1,185,.,.,.,.
O=C(NCCCN1CCOCC1)c1cnccn1,20,-1,-3,4,.,.,.,.
Oc1ccc2cc(Br)ccc2c1CN1CCCC1,7,0,76*,16,.,.,.,.
CC(C)(C)c1ccc(/C=N/NC(=O)C2CCCC2)cc1,-83*,.,-23,28,32,96*,?,97*
C=CCn1c(N)nc2ccccc21,44,0,-12,27,.,.,.,.
CN(C)S(=O)(=O)c1ccc(NC(=O)CN2CCc3ccccc32)cc1,-92*,0,.,-18,-17,96*,-8,97*
COc1ccc(CN2CSC(=S)N(Cc3ccc(OC)cc3)C2)cc1,39,0,-6,328*,.,.,.,.
O=C(Cn1cnc2ccccc2c1=O)Nc1ccc(S(=O)(=O)N2CCCC2)cc1,-97*,0,-6,42,-9,100*,0,100*
Clc1ccc(OCCn2cnc(Cl)c2Cl)cc1,-84*,0,1,-20,11,88*,-330,92*
Nc1c(/C=C2/C=CC(=O)C(O)=C2)c(=O)nc2sc(CC(=O)N3CCCC3)nn12,23,1,99*,28,.,.,.,.
CC1(C)C(=O)Nc2ccccc2N1C(=O)COC(=O)CCSc1ccccc1,-85*,0,-16,.,7,92*,-29,95*
Cc1ccc(S(=O)(=O)N2CCN(C(=O)Cc3c(F)cccc3Cl)CC2)cc1,27,0,9,36,.,.,.,.
CCCN1CCC(NC(=O)C2CC=CCC2C(=O)O)CC1 (configuration not stated),1,0,-9,-1,.,.,.,.
O=C(Cn1cnc2ccccc2c1=O)Nc1ccc(S(=O)(=O)N2CCOCC2)cc1,-94*,0,1,15,1,99*,-6,99*
OCC1CCCN(C(=S)Nc2ccc(OC(F)F)cc2)C1 (configuration not stated),38,1,3,10,.,.,.,.
c1ccc2c(c1)oc1c(NCc3ccc4c(c3)OCO4)ncnc12,-88*,0,-3,-7,30,93*,9,97*
Cc1cc(C)c(C)c(S(=O)(=O)N(C)CCc2ccccn2)c1C,.,.,-2,84,.,.,.,.
COc1cccc(NC(=S)N2CCC(NC(=O)c3ccco3)CC2)c1,26,1,-1,-13,.,.,.,.
CC(C)(C)NC(=O)CSc1nc(O)cc(=O)n1-c1ccccc1,13,0,10,0,.,.,.,.
CCC(Cc1ccccc1)NC(=O)CCNS(=O)(=O)c1cc(Br)cnc1N (configuration not stated),19,0,-5,-17,.,.,.,.
O=C(NCCCN=C1NS(=O)(=O)c2ccccc21)c1ccc(Cl)cc1,16,0,.,-11,.,.,.,.
c1ccc(Cn2nnnc2C(c2ccccc2)N2CCN(c3nc4ccccc4s3)CC2)cc1 (configuration not stated),19,0,.,15,.,.,.,.
SMILES,AI-2 QS modul,HIF act,ALR inh,SUMO Mot1 rescue,JMH597 growth rt,BB721 const-QS lum,BB721 growth rt,AI-2 QS JMH597
N/C(=N\OC(=O)C(c1ccccc1)c1ccccc1)c1ccccn1,-2,1,-1,19,.,.,.,.
O=C(NCc1nc(-c2ccc(C(F)(F)F)cc2)no1)c1cccs1,-94*,2,4,-2,-19,96*,-13,97*
Cc1cccc(CSc2nnc(-c3ccccn3)n2N)c1,-90*,1,-3,0,-4,92*,3,94*
CCn1ccnc1CN(C)C(=O)C1CCC(=O)N(Cc2cccc(F)c2)C1 (configuration not stated),25,-1,1,5,.,.,.,.
CCOC(=O)c1ccc2ncc(C(=O)OCC)c(Nc3ccc(N4CCOCC4)cc3)c2c1,13,-1,6,3,.,.,.,.
CN(C)S(=O)(=O)c1cccc(NC(=O)CSc2cccc3cccnc23)c1,-15,0,-19,5,.,.,.,.
O=C(NC(Cc1ccccc1)C(=O)O)/C(=C\c1ccccc1)NC(=O)c1ccc(Br)o1 (configuration not stated),19,0,49,12,.,.,.,.
O=C(NCCOC(=O)c1ccccc1)c1ccccc1,.,.,-8,-3,.,.,.,.
O=c1o[nH]c(-c2ccccc2)c1-c1ccccc1,17,0,89*,5,.,.,.,.
Cc1ccc(NC(=O)C(=O)c2ccc(C)cc2)cc1,-93*,2,-2,240,3,97*,19,97*
Brc1cccc(CN2CCCCCC2)c1,16,-15,3,-15,.,.,.,.
COc1cccc(OCc2nc(-c3ccc(Br)o3)no2)c1,-83*,1,69,.,39,96*,-1,97*
Cc1noc(C)c1COc1ccc(C(=O)N2CCN(S(=O)(=O)c3cccc(F)c3)CC2)cc1,.,.,-8,4,.,.,.,.
CS(=O)(=O)N1CCC(Oc2ccccc2C(=O)NC(C2CC2)C2CC2)CC1,21,0,-6,834*,.,.,.,.
COc1ccc(-n2c(SCC(=O)Nc3ccccc3OC)nc(O)c(Cc3ccccc3)c2=O)cc1,47,0,4,-18,.,.,.,.
CCN(CC)CCNC(=S)Nc1ccc2nc(N3CCN(C)CC3)cc(C)c2c1,-3,1,-1,85,.,.,.,.
Cc1cc(C)cc(OCC(=O)O/N=C(\N)c2cccnc2)c1,-96*,1,.,.,0,98*,-32,98*
CCCCOc1ccc(C(=O)NC)cc1,22,0,2,4,.,.,.,.
CC(=O)c1cccc(OCc2cc(C(=O)N(C)Cc3cnccn3)no2)c1,?,4,3,-8,21,92*,15,95*
O=C(CCC1CCCN(C(=O)CCCc2ccccc2)C1)N1CCN(c2ccccn2)CC1 (configuration not stated),25,1,.,680,.,.,.,.
CCC(=O)c1ccc(OCC(O)CN2CCN(S(=O)(=O)N3CCCCC3)CC2)cc1 (configuration not stated),20,-1,3,286*,.,.,.,.
CCOC(=O)c1ccc(NC(=O)Cn2nc(C)c3ccccc3c2=O)cc1,-97*,1,-3,345,.,.,.,.
COc1ccc(Cl)cc1NC(=O)c1sc2nc(C)nc(N3CCOCC3)c2c1C,5,1,3,-5,.,.,.,.
